Values joined by “and” are separate entries in the source; they are usually repeats but may differ in a detail not shown here. Equal entries are not always repeated.
experiment: yeast TOR pathway CIT2-GFP reporter retest – flow cytometry, third cherry pick, single plex, confirmation (AID 504340);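 note: median GFP fluorescence over all cells with no mother versus daughter split; sample signal as a ratio to the plate DMSO mean so 100% equals DMSO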; settings: S. cerevisiae CIT2-GFP strain, 3 h, at 10 µM, hits give high values;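 active = GFP response above 150% of the DMSO control; inconclusive = Under 70 cell events counted for a yeast strain; inactive = the rest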

GFP response vs DMSO, inactive:
COc1cccc(N/C(C)=C/C(=O)c2ccc(Br)cc2)c1 104%
COc1ccc(-c2cc(C(F)(F)F)nc(S(C)(=O)=O)n2)cc1OC 112% and 109%
Cc1ccc(-c2cc(C(F)F)nc(S(C)(=O)=O)n2)cc1 91.2%
Cc1cn2c(N)c(C=C3C=C(Cl)C(=O)C(Cl)=C3)c(=O)nc2s1 101%
O=C(Nc1cccc2ccccc12)ON=C1CCCCC1 106%
O=C(Nc1ccccc1)ON=C1c2ccccc2-c2ccccc21 112%
Cc1ccc(Nc2nc(N)[nH]c(=O)c2N=O)cc1 106%
COc1cccc(N/C=C/C(=O)c2ccc(Cl)cc2)c1 107%
OCc1ccc(O)c2ncccc12 91.2%
C/C(=N\NC(=O)c1cccc2ccccc12)c1cccnc1 91.2%
Cc1ccc2nc(-c3ccc(NC(=O)c4cccnc4)cc3)oc2c1 104%
Cc1cccc(C)c1Nc1ncnc(N)c1[N+](=O)[O-] 103%
CSc1nc(Nc2ccc(Cl)cc2)c(C#N)c(=O)[nH]1 104%
CSc1ccccc1OCc1cc(C(=O)N2CCN(C)C(c3ccccc3)C2)no1 (centres undefined) 99.3%
CCN(CC)C(=O)Oc1ccnc2cc(Cl)ccc12 107%
O=C(O)c1ccc2cccc(O)c2n1 109%
CCCCC(=O)NCCc1cc2c(OC)ccc(OC)c2[nH]c1=O 96.1%
C[n+]1cccc2c(Br)ccc([O-])c21 97.7%
Oc1ccc(Cl)c2cccnc12 103%
O=C(/C=C/Nc1cccc(O)c1)c1ccccc1 111%
COC(=O)COc1c(Cl)cc(Cl)c2ccc(C)nc12 106%
Nc1c(O)ccc2c1C(=O)c1ccccc1C2=O 99.3%
Cc1nc2c(O)cccc2cc1CO 101%
CC(=O)Nc1ccc(-c2nc3ccccc3o2)cc1 99.3%
O=C(Nc1nc(-c2ccccn2)cs1)c1ccccc1-n1cnnn1 103%
Oc1ccc(F)c2cccnc12 101%
COc1ccccc1Nc1nc(NCCCN(C)C)nc(N)c1[N+](=O)[O-] 107%
COc1cccc(N/C=C/C(=O)c2ccc(C)cc2)c1 92.8%
Nc1c(C(=O)O)ccc2c1C(=O)c1ccccc1C2=O 101%
COCCNc1nc(N)c([N+](=O)[O-])c(Nc2ccc(F)cc2)n1 101%
COc1cc(OC)cc(C(=O)Nc2ccc(-c3nc4ccccc4o3)cc2)c1 112%
Cc1nc(Nc2ccc(Br)cc2Br)c([N+](=O)[O-])c(=O)[nH]1 103%
COCCCNc1nc(N)c([N+](=O)[O-])c(Nc2cc(OC)ccc2OC)n1 106%
COc1ccc(N/C(C)=C/C(=O)c2ccccc2)cc1 94.5%
CC(=O)C(Cl)C(=O)Nc1ccccc1 (centres undefined) 121%
CS(=O)(=O)Oc1ccc(Br)c2cccnc12 103%
Cc1ccc(C)c(Nc2ncnc(N)c2[N+](=O)[O-])c1 104%
Nc1nc(NCCOCCO)nc(Nc2cccc(F)c2)c1[N+](=O)[O-] 96.1%
CC(=O)C(CC(=O)N1CCCC1)C(=O)Nc1ccc(Cl)cc1 (centres undefined) 109%

From PubChem BioAssay AID504340 (NMMLSC, 2011)
